Laboratory results published in PubChem BioAssay (NCI).
The panel holds about 79,000 compounds, 15% with a hit somewhere; the sample as a whole holds those more often. Active and inactive are the calls of the source. Cut-off read from the data, not from the text of the source: active = growth inhibition above about 70%; inactive = the rest.

Legend:
[1] = NCI Yeast Anticancer Drug Screen. Data for the rad52 strain (AID 147);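 note: 0% = growth of vehicle-treated control cultures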; details: S. cerevisiae rad52 mutant growth inhibition, hits give high values
In short: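 Vehicle-treated cultures served as the reference for growth inhibition of compound-exposed yeast bearing a DNA repair mutation.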

[2] = NCI Yeast Anticancer Drug Screen. Data for the wt1 strain (AID 149);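 note: 0% = growth of vehicle-treated wt1 cultures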; details: S. cerevisiae wt1 strain (SPY 50644) growth inhibition, hits give high values
In short: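 Vehicle-normalised growth inhibition; strain wt1; compound exposure.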

[3] = NCI Yeast Anticancer Drug Screen. Data for the rad50EPP+ strain (AID 151);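 note: 0% = growth of vehicle-treated control cultures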; details: S. cerevisiae rad50 mutant strain, hits give high values
In short: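 In this screen, rad50EPP+ yeast were exposed to compounds. Growth inhibition was scored against vehicle-treated controls.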

[4] = NCI Yeast Anticancer Drug Screen. Data for the mgt1 strain (AID 153); details: S. cerevisiae mgt1 mutant growth inhibition, hits give high values
In short: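 mgt1 strain exposed; growth vs vehicle control recorded as inhibition.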

[5] = NCI Yeast Anticancer Drug Screen. Data for the rad50 strain (AID 155);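 note: 0% = growth of vehicle-only cultures of the same strain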; details: S. cerevisiae rad50 strain growth inhibition, hits give high values
In short: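 A DNA repair-deficient yeast mutant serves as the test organism; compound-induced growth inhibition is calculated against vehicle-treated cells.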

[6] = NCI Yeast Anticancer Drug Screen. Data for the mec2-1 strain (AID 157); details: S. cerevisiae mec2-1 strain, hits give high values
In short: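 Vehicle-treated cultures served as reference for growth inhibition of compound-exposed mec2-1 yeast.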

[7] = NCI Yeast Anticancer Drug Screen. Data for the rad14 strain (AID 159);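 note: 0% = growth of vehicle-treated control cultures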; details: S. cerevisiae rad14 strain growth inhibition, hits give high values
In short: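 Vehicle-treated cultures served as the baseline for growth inhibition of a DNA repair-mutant yeast strain exposed to each compound.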

[8] = NCI Yeast Anticancer Drug Screen. Data for the sgs1 mgt1 strain (AID 161);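 note: 0% = growth of cultures given vehicle only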; details: S. cerevisiae sgs1 mgt1 strain, hits give high values
In short: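 Mutant yeast exposed to compound; growth scored against vehicle-only wells.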

[9] = NCI Yeast Anticancer Drug Screen. Data for the CLN2oe strain (AID 163);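 note: 0% = growth of vehicle-only control cultures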; details: S. cerevisiae CLN2oe strain, hits give high values
In short: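 Inhibition relative to vehicle-treated yeast is reported. Cells: strain with genetic alteration in cell-cycle control, grown with compound.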

[10] = NCI Yeast Anticancer Drug Screen. Data for the cln2 rad14 strain (AID 165);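 note: 0% = growth equal to vehicle treated cultures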; details: S. cerevisiae cln2 rad14 strain, hits give high values
In short: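 Each compound was tested on cln2 rad14 yeast. Inhibition of growth was calculated against vehicle-exposed controls.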

[11] = NCI Yeast Anticancer Drug Screen. Data for the bub3 strain (AID 167); details: S. cerevisiae bub3 mutant strain, hits give high values
In short: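 Inhibition values come from growth of compound-treated mutant yeast normalised to vehicle-treated controls.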

[12] = NCI Yeast Anticancer Drug Screen. Data for the wt2 strain (AID 169);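 note: 0% = growth of vehicle-treated yeast cultures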; details: S. cerevisiae wt2 strain growth inhibition, hits give high values
In short: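 Inhibition of yeast growth was determined after compound treatment, normalised to controls receiving only vehicle.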

[13] = NCI Yeast Anticancer Drug Screen. Data for the mlh1 strain (AID 171);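 note: 0% = growth of vehicle-treated control cultures of the same strain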; details: S. cerevisiae mlh1 strain growth inhibition, hits give high values
In short: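 Vehicle-normalised growth inhibition of a repair- or checkpoint-altered yeast strain following compound treatment.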

[14] = NCI Yeast Anticancer Drug Screen. Data for the sgs1 strain (AID 173);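 note: 0% = growth of vehicle-only control cultures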; details: S. cerevisiae sgs1 mutant, hits give high values
In short: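 Screen format: yeast with repair or checkpoint alterations, compound exposure, growth read relative to vehicle.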

[15] = NCI Yeast Anticancer Drug Screen. Data for the mlh1 rad18 strain (AID 175); details: S. cerevisiae mlh1 rad18 strain growth inhibition, hits give high values
In short: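 Vehicle-treated cultures served as the reference for growth inhibition in a yeast strain carrying DNA damage repair alterations exposed to each compound.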

[16] = NCI Yeast Anticancer Drug Screen. Data for the rad18 strain (AID 177); details: S. cerevisiae rad18 mutant growth inhibition, hits give high values
In short: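 Test articles were incubated with altered yeast defective in DNA damage repair. Results are given as inhibition of growth versus vehicle.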

[17] = at 5.0 µM (retest, dose inferred, filed as 0.5)
[18] = at 50.0 µM (retest, dose inferred, filed as 5.0)

Measured: growth inhibition

O=C(NNc1ccccc1)c1ccc(Cl)c(Cl)c1
inactive: [1]; at 1.2 µM -1% | [1]; at 3.7 µM 2% | [1]; at 11.0 µM 5% | [1]; at 33.0 µM 26% | [1]; at 100.0 µM 58% | [2]; at 1.2 µM 0% | [2]; at 3.7 µM -1% | [2]; at 11.0 µM 1% | [2]; at 33.0 µM 16% | [2]; at 100.0 µM 46% | [3]; at 1.2 µM -1% | [3]; at 3.7 µM 5% | [3]; at 11.0 µM 13% | [3]; at 33.0 µM 33% | [4]; at 1.2 µM -1% | [4]; at 3.7 µM -1% | [4]; at 11.0 µM 2% | [4]; at 33.0 µM 8% | [4]; at 100.0 µM 23% | [5]; at 1.2 µM 2% | [5]; at 3.7 µM 5% | [5]; [17] 4% | [5]; at 11.0 µM 11% | [5]; at 33.0 µM 21% | [5]; [18] -4% | [5]; at 50.0 µM 38.6% | [5]; at 100.0 µM 61% | [6]; at 1.2 µM -4% | [6]; at 3.7 µM -3% | [6]; [17] -9% | [6]; at 11.0 µM -5% | [6]; at 33.0 µM 2% | [6]; [18] 3% | [6]; at 50.0 µM 40.9% | [6]; at 100.0 µM 23% | [7]; at 1.2 µM -2% | [7]; at 3.7 µM -2% | [7]; at 11.0 µM 3% | [7]; at 33.0 µM 4% | [7]; at 100.0 µM 23% | [8]; [17] 5% | [8]; [18] 19% | [8]; at 50.0 µM 44.2% | [9]; at 1.2 µM -7% | [9]; at 3.7 µM -3% | [9]; at 11.0 µM 0% | [9]; at 33.0 µM 14% | [9]; at 100.0 µM 40% | [10]; [17] 31% | [10]; [18] 18% | [10]; at 50.0 µM 0.2% | [11]; at 1.2 µM -5% | [11]; at 3.7 µM -2% | [11]; [17] -5% | [11]; at 11.0 µM -7% | [11]; at 33.0 µM 2% | [11]; [18] 13% | [11]; at 50.0 µM 30.3% | [11]; at 100.0 µM 14% | [12]; at 1.2 µM 1% | [12]; at 3.7 µM -1% | [12]; at 11.0 µM 2% | [12]; at 33.0 µM 15% | [12]; at 100.0 µM 37% | [13]; at 1.2 µM -2% | [13]; at 3.7 µM -3% | [13]; at 11.0 µM -3% | [13]; at 33.0 µM 8% | [13]; at 100.0 µM 47% | [14]; at 1.2 µM -3% | [14]; at 3.7 µM -3% | [14]; at 11.0 µM -1% | [14]; at 33.0 µM 17% | [14]; at 100.0 µM 47% | [15]; [17] 6% | [15]; [18] 61% | [15]; at 50.0 µM 44.9% | [16]; at 1.2 µM 2% | [16]; at 3.7 µM 4% | [16]; at 11.0 µM 6% | [16]; at 33.0 µM 37%
active: [3]; at 100.0 µM 74% | [16]; at 100.0 µM 88%

CCOC(=O)c1[nH]cc(C)c1-c1cccn1-c1ccc(Cl)cc1[N+](=O)[O-]
inactive: [1]; at 1.2 µM 13% | [1]; at 3.7 µM 19% | [1]; at 11.0 µM 27% | [1]; at 33.0 µM 25% | [2]; at 1.2 µM 16% | [2]; at 3.7 µM 6% | [2]; at 11.0 µM 16% | [2]; at 33.0 µM 12% | [3]; at 1.2 µM 22% | [3]; at 3.7 µM 30% | [3]; at 11.0 µM 32% | [3]; at 33.0 µM 32% | [3]; at 100.0 µM 55% | [4]; at 1.2 µM 3% | [4]; at 3.7 µM 17% | [4]; at 11.0 µM 20% | [4]; at 33.0 µM 48% | [5]; at 1.2 µM 1% | [5]; at 3.7 µM 8% | [5]; [17] 13% | [5]; at 11.0 µM 14% | [5]; at 33.0 µM 19% | [5]; [18] 43% | [5]; at 50.0 µM 32.5% | [6]; at 1.2 µM 4% | [6]; at 3.7 µM 15% | [6]; [17] 3% | [6]; at 11.0 µM -7% | [6]; at 33.0 µM 14% | [6]; [18] 48% | [6]; at 50.0 µM 46.1% | [7]; at 1.2 µM 21% | [7]; at 3.7 µM 15% | [7]; at 11.0 µM 16% | [7]; at 33.0 µM 31% | [8]; [17] 8% | [8]; at 50.0 µM 64.1% | [9]; at 1.2 µM -7% | [9]; at 3.7 µM -16% | [9]; at 11.0 µM -4% | [9]; at 33.0 µM -5% | [10]; [17] 11% | [10]; [18] 67% | [10]; at 50.0 µM 21.3% | [11]; at 1.2 µM 15% | [11]; at 3.7 µM 13% | [11]; [17] 9% | [11]; at 11.0 µM 12% | [11]; at 33.0 µM 32% | [11]; [18] 68% | [11]; at 50.0 µM 28.8% | [12]; at 1.2 µM -20% | [12]; at 3.7 µM -23% | [12]; at 11.0 µM -17% | [13]; at 1.2 µM 17% | [13]; at 3.7 µM 22% | [13]; at 11.0 µM 27% | [13]; at 33.0 µM 55% | [14]; at 1.2 µM 17% | [14]; at 3.7 µM 22% | [14]; at 11.0 µM 21% | [14]; at 33.0 µM 49% | [15]; [17] 11% | [15]; [18] 65% | [15]; at 50.0 µM 39.7% | [16]; at 1.2 µM 23% | [16]; at 3.7 µM 6% | [16]; at 11.0 µM 7% | [16]; at 33.0 µM 25%
active: [1]; at 100.0 µM 89% | [2]; at 100.0 µM 80% | [4]; at 100.0 µM 96% | [5]; at 100.0 µM 90% | [6]; at 100.0 µM 85% | [7]; at 100.0 µM 90% | [8]; [18] 87% | [9]; at 100.0 µM 92% | [11]; at 100.0 µM 91% | [12]; at 33.0 µM 84% | [12]; at 100.0 µM 93% | [13]; at 100.0 µM 96% | [14]; at 100.0 µM 95% | [16]; at 100.0 µM 89%
